This is a sample that favours compounds with a hit; in the whole collection about 7.6% have one here.
MCF10A rereplic = A quantitative high throughput screen for small molecules that induce DNA re-replication in MCF 10a normal breast cells | AID 624296, 2012 | 350,000 compounds, 2.9% hits | MCF 10A DNA re-replication, Hoechst nuclear intensity, 48 h | Potency, µM (series often up to 46.1 µM), for inactives: at the highest dose activity, positive = re-replication, hits mostly activators; further: potency means the concentration at half of the fitted maximal effect; % of control where 0% means no effect; nearly all actives have a fitted effect of over 50% in size
SW480 rerep = A quantitative high throughput screen for small molecules that induce DNA re-replication in SW480 colon adenocarcinoma cells. 340,000 compounds, 1.8% hits. SW480 DNA re-replication, Hoechst DNA content imaging, 48 h. Potency, µM (series often up to 46.1 µM), inactives show at the top dose re-replication activation, hits mostly activators; further: potency means the concentration at half of the fitted maximal effect; % of control where 0% means no effect; nearly all actives have a fitted effect of over 55% in size
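Readout is total intensity of Hoechst-stained nuclei, excited at 405 nm and collected at 500-530 nm. Compound treatment lasted 48 hr at 37 C in 5% CO2 before staining.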
KB-V1 MDR tox = qHTS assay for MDR1-selective chemotherapeutics: Primary screen using the drug-selected MDR subline cells KB-V1; 400,000 compounds, 3.4% hits; KB-V1 MDR cells viability, CellTiter-Glo, 72 h; Potency, µM (top dose mostly 46.1 µM), hits mostly cytotoxic; further: potency means the concentration at half of the fitted maximal effect; on the % scale 0 is the no-effect control and ±100 the full control effect; nearly all actives have a fitted effect of over 60% in size
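Drug-selected KB-V1 cells, grown in DMEM lacking phenol red with 10% FBS, receive compound titrations; after three days at 37 degrees C, surviving cell ATP is quantified by CellTiter-Glo luminescence and responses normalized and curve-fitted.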
KCNH2 3.1 block = qHTS for Inhibitors of KCHN2 3.1: Mutant qHTS. Potassium voltage-gated channel subfamily H member 2, brain isoform KCNH2 3.1 (human). U2OS KCNH2 3.1, thallium flux FluxOr; stronger effect = lower value. activity change, % (tested at about 1.8 µM). 340,000 compounds, 0.95% hits;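 active means maximum activity change below -70%; inconclusive means maximum activity change from -70% to -50%; inactive means maximum activity change above -50%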;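 further: thallium influx rate constant from kinetic fluorescence after stimulation buffer; on the % scale 0 is the no-effect control and ±100 the full control effect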
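Measured as rate of thallium-driven FluxOr signal in transduced U2OS cells carrying the 3.1 channel, read kinetically for 2 min upon stimulation; values are rate constants scaled to DMSO control wells.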
KB-3-1 cytotox = qHTS assay for MDR1-selective chemotherapeutics: Primary screen using the parental adenocarcinoma cell KB-3-1 | KB-3-1 viability, CellTiter-Glo ATP luminescence, 72 h | Potency, µM (top dose mostly 46.1 µM), hits mostly cytotoxic | 400,000 compounds, 1.4% hits; further: potency means the concentration at half of the fitted maximal effect; on the % scale 0 is the no-effect control and ±100 the full control effect; nearly all actives have a fitted effect of over 60% in size
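KB-3-1 parental drug-naive adenocarcinoma cells in DMEM/10% FBS, incubated 72 h at 37 C with pin-transferred compounds across a concentration series. Viability by CellTiter-Glo luminescence; concentration-response curves fitted after normalization.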
hERG WT inh = qHTS for Inhibitors of KCHN2 3.1: Wildtype qHTS; Voltage-gated inwardly rectifying potassium channel KCNH2 (Homo sapiens), Q12809; U2OS, BacMam KCNH2, thallium flux FluxOr; stronger effect = lower value; activity change, % at 1.84 µM; 340,000 compounds, 0.37% hits;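 active means maximum activity change below -70%; inconclusive means maximum activity change between -70% and -50%; inactive means maximum activity change above -50%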; further: on the % scale 0 is the no-effect control and ±100 the full control effect
Target sequence (Q12809 whole entry, looked up): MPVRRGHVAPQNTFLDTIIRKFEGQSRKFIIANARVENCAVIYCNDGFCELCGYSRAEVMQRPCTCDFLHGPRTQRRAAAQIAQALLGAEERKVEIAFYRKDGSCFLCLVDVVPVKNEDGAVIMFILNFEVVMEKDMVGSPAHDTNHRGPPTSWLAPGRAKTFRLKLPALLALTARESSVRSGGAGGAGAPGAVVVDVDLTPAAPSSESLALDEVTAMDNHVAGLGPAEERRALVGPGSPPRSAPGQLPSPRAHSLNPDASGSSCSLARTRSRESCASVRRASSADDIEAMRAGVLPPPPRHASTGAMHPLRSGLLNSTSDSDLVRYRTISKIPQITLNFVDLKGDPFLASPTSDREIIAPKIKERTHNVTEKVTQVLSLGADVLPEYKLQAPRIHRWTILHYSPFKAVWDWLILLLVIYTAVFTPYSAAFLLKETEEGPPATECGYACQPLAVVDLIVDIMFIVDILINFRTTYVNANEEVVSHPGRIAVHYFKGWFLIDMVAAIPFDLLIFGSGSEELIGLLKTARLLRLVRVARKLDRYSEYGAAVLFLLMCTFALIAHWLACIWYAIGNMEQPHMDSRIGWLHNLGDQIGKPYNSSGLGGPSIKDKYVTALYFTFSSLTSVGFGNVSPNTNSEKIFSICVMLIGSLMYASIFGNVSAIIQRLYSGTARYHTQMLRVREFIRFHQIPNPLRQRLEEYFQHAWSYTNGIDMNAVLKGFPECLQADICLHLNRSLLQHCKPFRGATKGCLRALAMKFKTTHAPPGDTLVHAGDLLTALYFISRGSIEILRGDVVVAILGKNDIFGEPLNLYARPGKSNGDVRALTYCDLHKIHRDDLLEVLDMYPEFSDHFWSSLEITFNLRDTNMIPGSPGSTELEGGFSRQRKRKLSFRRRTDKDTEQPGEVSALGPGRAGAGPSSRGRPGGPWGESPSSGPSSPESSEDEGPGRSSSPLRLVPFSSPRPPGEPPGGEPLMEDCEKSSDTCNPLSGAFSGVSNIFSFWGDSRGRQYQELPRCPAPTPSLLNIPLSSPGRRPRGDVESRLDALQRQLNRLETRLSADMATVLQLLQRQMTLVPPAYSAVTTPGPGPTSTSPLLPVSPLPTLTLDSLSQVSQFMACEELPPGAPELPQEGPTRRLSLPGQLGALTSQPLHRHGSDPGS
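U2OS cells were transduced with wild-type KCNH2 virus (2.03 x 10^8 / mL) for 4 h at room temperature, then cultured overnight at 37 C. Thallium flux was read with FluxOr dye. Rate constants were normalized to DMSO controls.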
Numbers without * were called inactive; i = inactive; ? = inconclusive; . = no result shown; [ ] = remark or other dose. Unless noted, the call rests on the fitted dose curve; in most records, active means well fitted curve in the direction sought with a large enough effect; inconclusive means small, poorly fitted or top-dose-only effect, or another doubt; inactive means no such curve, though single readings can be large; an effect the other way counts as inactive or inconclusive.

SMILES	MCF10A rereplic	SW480 rerep	KB-V1 MDR tox	KCNH2 3.1 block	KB-3-1 cytotox	hERG WT inh
COC(=O)C1(C)COP(=O)(NC23CC4CC(CC(C4)C2)C3)OC1 (centres undefined)	0%	-3%	18µM*	3	i	-2
Cc1cc(Cl)c2oc(C(=O)N3CCN(c4ccncc4)CC3)c(C)c2c1	5.8µM*	12µM*	?	3	?	-138*
O=C(Nc1nc(-c2ccc(Cl)s2)cs1)c1ccncc1	2%	-3%	6.5µM*	1	?	-24
COc1ccc2[nH]c(-c3ccc(C)cc3)cc(=O)c2c1	?	?	?	1	9.2µM*	-2
O=C(CC1C(=O)NCCN1Cc1c(F)cccc1Cl)NC1CCCC1 (centres undefined)	-2%	-2%	i	-3	i	-9
CC1CCN(c2nn3c(=O)c(C(=O)NCCCOC(C)C)cnc3s2)CC1	.	.	i	.	i	.
CN(C)C(=O)c1cc(C(=O)c2ccc(F)cc2C(F)(F)F)c[nH]1	12%	3%	i	0	?	-2
COCCCNC(=O)/C=C1\Sc2ccccc2N(Cc2ccccc2F)C1=O	?	18µM*	i	6	i	12
Cn1c(CNC(=O)CSc2nc(-c3ccccc3F)nc3cc(=O)[nH]n23)nc2ccccc21	.	.	?	.	i	.
O=C1CC2(CCN(C(=O)COc3ccc(Cl)cc3)CC2)Oc2ccccc21	-2%	-53%	i	-86*	i	-47
CC(=O)N1CCCc2cc(S(=O)(=O)N3CCC(C(=O)Nc4cccc(Cl)c4C)CC3)ccc21	.	.	i	.	i	.
O=C(COc1ccccc1Cl)Nc1nnc(S(=O)(=O)N2CCCC2)s1	-1%	-5%	i	2	i	-10
CCCc1cc(NCCCN2CCOCC2)n2c(nc3ccccc32)c1C#N	21µM*	2%[9.22 µM]	i	-10	i	-11
CCCCCN1CSC(=S)N(Cc2ccccc2)C1	?	?	?	-22	?	-74*
Cc1ccc(S(=O)(=O)Nc2ccc(N(C)S(=O)(=O)c3ccc(C)cc3)cc2)cc1	18%	13%	i	-25	i	2
Cc1cc(C)c(NC(=O)CCn2nnc3ccccc32)c(C)c1	3%	5%	?	5	i	-3
Cc1ccn2c(=O)c(NC(=O)c3cccc([N+](=O)[O-])c3C)c(C)nc2c1	.	.	i	.	?	.
Clc1ccc2c(NCCNC3CCCCC3)ccnc2c1	?	6.5µM*	?	-22	?	10
COc1ccccc1C(=O)Nc1ccc(S(=O)(=O)N2CCCCC2)cc1	0%	14%	i	-20	i	-4
COc1ccc(CC(=O)NNC(=S)NC(=O)c2cc(OC)c(OC)c(OC)c2)cc1	.	.	?	9	i	-7
COc1cccc(CNC(=O)C2CCN(S(=O)(=O)c3ccccc3)CC2)c1	2%	1%	21µM*	-22	i	-2
COc1cccc(-c2ccc(NC(=O)C3CCCN(Cc4ccco4)C3)cc2)c1 (centres undefined)	?	23%	.	-6	.	6
Cn1c(=O)c2c(nc(NCCc3ccccc3)n2Cc2ccc(F)cc2)n(C)c1=O	26%	7%	4.1µM*	23	?	-8
Cc1ccc(S(=O)(=O)N2CCOc3ccccc32)c(C)c1NS(C)(=O)=O	-3%	-15%	i	-13	i	5
C=CCOC(=O)C1=C(C)Nc2ncnn2C1c1cc(Br)ccc1F (centres undefined)	?	?	?	17	i	-9
SMILES	MCF10A rereplic	SW480 rerep	KB-V1 MDR tox	KCNH2 3.1 block	KB-3-1 cytotox	hERG WT inh
CC(C)(C)c1ccc2c(c1)C(=O)c1ccccc1C2=O	-4%	-1%	i	.	i	1
CC1(C)CC(=O)C(N=Nc2ccc(-c3ccccc3)cc2)=C(O)C1	0.73µM*	-61%	i	-13	i	-9
Cc1cc(NC(=O)COC(=O)CCNS(=O)(=O)c2ccccc2)n(-c2ccccc2)n1	-1%	-3%	i	-9	i	-8
COc1ccc(N(CC(=O)N/N=C/c2ccc(-c3ccc([N+](=O)[O-])cc3)o2)S(=O)(=O)c2ccc(C)cc2)cc1	?	9.2µM*	i	-48	i	-39
CC1=C(C(=O)N2CCCCCC2)CC(CC(=O)NC(c2ccccc2)c2ccccc2)C(=O)N1CCC1=CCCCC1 (centres undefined)	.	.	16µM*	.	?	.
O=C(NN=C1CCCC1)c1[nH]c2ccc(Cl)cc2c1-c1ccccc1	2.9µM*	?	?	0	i	18
NS(=O)(=O)c1ccc(NC(=O)COC(=O)c2cnc(Cl)c(Cl)c2)cc1	-5%	-2%	?	2	i	8
COc1ccccc1NC(=S)N(Cc1ccco1)Cc1cc2cc(C)cc(C)c2[nH]c1=O	13µM*	21µM*	2.9µM*	-11	6.5µM*	6
CC(=O)Nc1ccc(NC(=O)CCN2C(=O)c3ccccc3C2=O)cc1	0.58µM*	-38%	i	-7	i	6
O=C(CCN1CCN(Cc2ccccc2)CC1)Nc1ccc(OCc2ccccc2)cc1	?	19%	2.6µM*	-95*	?	-39
COc1ccc(S(=O)(=O)N2CCC(C(=O)NC3CCCCC3)CC2)cc1OC	0%	?	i	4	i	-1
COCCCN(C(C)=O)c1nc(-c2ccc(OC)cc2)cs1	?	?	7.3µM*	2	12µM*	0
CCCCc1ccc(-c2csc(/C(C#N)=C\c3ccco3)n2)cc1	18µM*	?	i	-40	i	3
CCOc1ccc(S(=O)(=O)NCCCN2CCOCC2)c2ccccc12	9%	-2%	i	-27	i	-3
Cc1cccc(COC[C@H](Cc2ccccc2)N2CCN(C(=O)c3cccc(Cl)c3)CCC2=O)c1	.	.	18µM*	.	?	.
CN(C)S(=O)(=O)c1cccc(NC(=S)N/N=C/c2ccco2)c1	0%	-1%	i	-3	i	13
CCN(C(=O)c1ccc(S(=O)(=O)N2CCOCC2)cc1)C1CCS(=O)(=O)C1 (centres undefined)	-2%	-7%	i	11	i	17
Cc1cc2c([nH]c3ccccc32)c(C)n1	?	6%	i	-9	i	-1

Source: PubChem (National Center for Advancing Translational Sciences (NCATS))
